# Measurements: PubChem BioAssay (EPA / NIEHS)
# Results filed as inconclusive are left out. Activity calls are given as the source filed them. Rule for the calls: active = hit-call score of the fitted dose curve at least 0.9, where 1 is the maximum; inconclusive = response in the unintended direction; inactive = score below 0.9.
# Columns and labels:
# [1] = ATG_M_06_XSP1: Attagene TRANS-FACTORIAL Multi-Species (XSP1) HepG2 Assay for M06 Transcription Factor (Internal Marker) (AID 2283790)
# Outline: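 Transfected HepG2 multi-reporter system treated 24 h in the presence of 3 nM 6-alpha-fluorotestosterone. The M06 internal marker transcript was quantified by RT-PCR with capillary electrophoresis as a background control, and gain of signal was scored versus DMSO.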
# [2] = ATG_M_19_XSP1: Attagene TRANS-FACTORIAL Multi-Species (XSP1) HepG2 Assay for M19 Transcription Factor (Internal Marker) (AID 2283798)
# Outline: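 HepG2 cells transiently transfected with multiplexed GAL4-UAS reporter units, dosed 24 h with 3 nM 6-alpha-fluorotestosterone present for partial AR stimulation. Reporter mRNA measured by RT-PCR with capillary electrophoresis; gain-of-signal fitted relative to DMSO.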
# [3] = target: Peroxisome proliferator-activated receptor gamma (Homo sapiens) (UniProt P37231); test: ATG_hPPARg_XSP1: Attagene TRANS-FACTORIAL Multi-Species (XSP1) HepG2 Assay for human Peroxisome Proliferator-activated Receptor gamma (PPARg) (AID 2283800)
# Outline: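 HepG2 cells transiently transfected with GAL4-UAS reporter units carrying chimeric NR-Gal4 proteins; 3 nM 6-alpha-fluorotestosterone present. After 24 h dosing, reporter mRNA quantified by RT-PCR and capillary electrophoresis; gain of signal relative to DMSO.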
# [4] = target: mouse Peroxisome Proliferator-activated Receptor gamma (PPARg), Pparg (gene 19016) (UniProt P37238); test: ATG_mPPARg_XSP1: Attagene TRANS-FACTORIAL Multi-Species (XSP1) HepG2 Assay for mouse Peroxisome Proliferator-activated Receptor gamma (PPARg) (AID 2283802)
# Outline: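 HepG2 cells transiently transfected with GAL4-UAS reporter units driven by mouse PPARg–GAL4 chimera; 3 nM 6-alpha-fluorotestosterone present. After 24 h dosing, reporter mRNA quantified by RT-PCR, fluorescent labelling and capillary electrophoresis; gain of signal versus DMSO.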
# [5] = target: human Thyroid hormone Receptor beta (TRb), THRB (gene 7068) (UniProt P10828); test: ATG_hTRb_XSP1: Attagene TRANS-FACTORIAL Multi-Species (XSP1) HepG2 Assay for human Thyroid hormone Receptor beta (TRb) (AID 2283808)
# Outline: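 HepG2 cells transiently transfected with reporter units driving GAL4-UAS reporters for chimeric NR-Gal4 proteins; 24 h chemical exposure with 3 nM 6-alpha-fluorotestosterone present. Reporter mRNA quantified by RT-PCR and capillary electrophoresis, gain of signal versus DMSO.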
# [6] = ATG_XTT_Cytotoxicity_XSP1: Cytotoxicity Assessment in the Attagene TRANS-FACTORIAL Multi-Species (XSP1) HepG2 Assay (AID 2283810)
# Outline: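 XTT viability readout taken at 24 hours post-dosing in HepG2 liver cells co-treated with 3 nM 6-alpha-fluorotestosterone. Signal loss relative to DMSO controls reflects cytotoxicity.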
# [7] = ATG_M_06_XSP2: Attagene TRANS-FACTORIAL Multi-Species (XSP2) HepG2 Assay for M06 Transcription Factor (Internal Marker) (AID 2283811);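 note: hits are increases in signal above the DMSO baseline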
# Outline: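 HepG2, multiplexed reporter transfection; 24 h dosing; AR stimulated with 3 nM 6-alpha-fluorotestosterone + 1.5 nM norgestrel; RNA → RT-PCR → 6-FAM primer extension → HpaI → CE. Positive direction vs DMSO.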
# [8] = tested on: turtle Estrogen Receptor (ERa), gene 101933533; test: ATG_trERa_XSP2: Attagene TRANS-FACTORIAL Multi-Species (XSP2) HepG2 Assay for turtle Estrogen Receptor (ERa) (AID 2283812);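 note: human HepG2 liver cells transiently expressing turtle ERa-Gal4 chimeric receptor; actives raise reporter signal above DMSO so AC50 reflects agonist activity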
# Outline: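 HepG2 cells transiently transfected with GAL4-UAS reporter units expressing turtle ERa-Gal4 chimera. Reporter mRNA measured after 24 h dosing by RT-PCR, fluorescent labelling and capillary electrophoresis; gain of signal fitted versus DMSO.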
# [9] = target: Estrogen receptor beta (Homo sapiens) (UniProt Q92731); test: ATG_hERb_XSP2: Attagene TRANS-FACTORIAL Multi-Species (XSP2) HepG2 Assay for human Estrogen Receptor (ERb) (AID 2283813);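 note: actives raise reporter mRNA above DMSO so AC50 reflects agonist induction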
# Outline: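 HepG2 cells transiently transfected with GAL4-UAS reporter units and chimeric human ERb-Gal4, 24 h exposure. Reporter mRNA quantified by RT-PCR with FAM labelling, HpaI digestion and capillary electrophoresis; gain of signal versus DMSO.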
# [10] = target: GAL4 Transcription Factor (Internal Marker), GAL4 (gene 855828) (UniProt P04386); test: ATG_GAL4_XSP2: Attagene TRANS-FACTORIAL Multi-Species (XSP2) HepG2 Assay for GAL4 Transcription Factor (Internal Marker) (AID 2283814);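 note: GAL4 reporter mRNA background control in MRTU transfected cells not a receptor target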
# Outline: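 HepG2 cells transiently transfected with GAL4-UAS reporter units, stimulated with 3 nM 6-alpha-fluorotestosterone plus 1.5 nM norgestrel, dosed 24 h. Reporter mRNA by RT-PCR/capillary electrophoresis; gain-of-signal fit versus DMSO, background control.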
# AR (gene 367) = AR (gene 367) (UniProt P10275); test: ACEA_AR_antagonist_80hr: ACEA Biosciences xCELLigence Real-Time Cell Analysis on Androgen Receptor Antagonism for Proliferation (AID 2283787);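 note: 22Rv1 human prostate cancer cells with growth followed by electrical impedance; hits lower the impedance growth signal relative to DMSO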
# Outline: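 Growth-kinetic antagonist readout in 22Rv1 cells, taken 80 h after continuous compound exposure. Activity fitted as signal loss relative to DMSO negative control.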
# [11] = ATG_M_32_XSP1: Attagene TRANS-FACTORIAL Multi-Species (XSP1) HepG2 Assay for M32 Transcription Factor (Internal Marker) (AID 2283799)
# Outline: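 HepG2 cells transiently transfected with multi-species TRANS reporter units, dosed 24 h with 3 nM 6-alpha-fluorotestosterone present. Internal-marker reporter mRNA quantified by RT-PCR and capillary electrophoresis; positive-direction fit versus DMSO.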
# [12] = target: frog Thyroid hormone Receptor alpha (TRa), thra-a (gene 397942) (UniProt P15204); test: ATG_frTRa_XSP1: Attagene TRANS-FACTORIAL Multi-Species (XSP1) HepG2 Assay for frog Thyroid hormone Receptor alpha (TRa) (AID 2283804)
# Outline: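 HepG2 cells transiently transfected with frog TRa-GAL4 chimeric reporter units, dosed 24 hr with 3 nM 6-alpha-fluorotestosterone present; reporter mRNA quantified by RT-PCR, fluorescent labelling and capillary electrophoresis, gain of signal versus DMSO.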
# [13] = tested on: turtle Thyroid Hormone Receptor, alpha (TRa), gene 101949057; test: ATG_trTRa_XSP1: Attagene TRANS-FACTORIAL Multi-Species (XSP1) HepG2 Assay for turtle Thyroid Hormone Receptor, alpha (TRa) (AID 2283806)
# Outline: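 HepG2 cells transiently transfected with GAL4-UAS reporter units and chimeric receptor-Gal4 constructs, with 3 nM 6-alpha-fluorotestosterone present. Reporter mRNA was quantified 24 h after dosing by RT-PCR, 6-FAM labelling and capillary electrophoresis; gain of signal versus DMSO.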
# [14] = target: zebrafish Thyroid Hormone Receptor alpha (TRa), thraa (gene 30670) (UniProt Q98867); test: ATG_zfTRa_XSP1: Attagene TRANS-FACTORIAL Multi-Species (XSP1) HepG2 Assay for zebrafish Thyroid Hormone Receptor alpha (TRa) (AID 2283807)
# Outline: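 HepG2 cells transiently transfected with GAL4-UAS reporter units including a zebrafish TRa–Gal4 chimera, dosed 24 h with 3 nM 6-alpha-fluorotestosterone present. Reporter mRNA quantified by RT-PCR and capillary electrophoresis; gain versus DMSO.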
# [15] = tested on: turtle Androgen Receptor (AR), gene 101947425; test: ATG_trAR_XSP1: Attagene TRANS-FACTORIAL Multi-Species (XSP1) HepG2 Assay for turtle Androgen Receptor (AR) (AID 2283786)
# Outline: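 HepG2 cells transiently transfected with a turtle AR–GAL4 chimera and GAL4-UAS reporter, co-treated with 3 nM 6-alpha-fluorotestosterone for partial stimulation. Reporter mRNA is quantified at 24 h by RT-PCR and capillary electrophoresis, gain-of-signal versus DMSO.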
# [16] = target: Estrogen receptor beta (Homo sapiens) (UniProt Q92731); test: ATG_hERb_XSP1: Attagene TRANS-FACTORIAL Multi-Species (XSP1) HepG2 Assay for human Estrogen Receptor (ESR2) (AID 2283788)
# Outline: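 Measured endpoint is transcriptional gain of signal from a GAL4-UAS reporter controlled by chimeric ERβ in HepG2 liver cells. Exposure lasts 24 h alongside 3 nM 6-alpha-fluorotestosterone, with DMSO as negative control.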
# [17] = target: GAL4 Transcription Factor (Internal Marker), GAL4 (gene 855828) (UniProt P04386); test: ATG_GAL4_XSP1: Attagene TRANS-FACTORIAL Multi-Species (XSP1) HepG2 Assay for GAL4 Transcription Factor (Internal Marker) (AID 2283789)
# Outline: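 HepG2 cells transiently transfected with multiplexed GAL4-UAS reporter units were exposed for 24 h with 3 nM 6-alpha-fluorotestosterone present. Reporter mRNA was quantified by RT-PCR, FAM labelling, HpaI digestion and capillary electrophoresis; background-control readout, gain-of-signal versus DMSO.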
# [18] = target: human Thyroid hormone Receptor alpha (TRa), THRA (gene 7067) (UniProt P10827); test: ATG_hTRa_XSP1: Attagene TRANS-FACTORIAL Multi-Species (XSP1) HepG2 Assay for human Thyroid hormone Receptor alpha (TRa) (AID 2283805)
# Outline: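 HepG2 cells transiently transfected with GAL4-UAS reporter units expressing chimeric NR-Gal4 proteins, dosed 24 hours with 3 nM 6-alpha-fluorotestosterone present. Reporter mRNA measured by RT-PCR and capillary electrophoresis; gain of signal fitted versus DMSO.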
# GAL4 Transcription Factor (Internal Marker), GAL4 (gene 855828), sequence (P04386 whole entry, looked up, the tested form may be a part): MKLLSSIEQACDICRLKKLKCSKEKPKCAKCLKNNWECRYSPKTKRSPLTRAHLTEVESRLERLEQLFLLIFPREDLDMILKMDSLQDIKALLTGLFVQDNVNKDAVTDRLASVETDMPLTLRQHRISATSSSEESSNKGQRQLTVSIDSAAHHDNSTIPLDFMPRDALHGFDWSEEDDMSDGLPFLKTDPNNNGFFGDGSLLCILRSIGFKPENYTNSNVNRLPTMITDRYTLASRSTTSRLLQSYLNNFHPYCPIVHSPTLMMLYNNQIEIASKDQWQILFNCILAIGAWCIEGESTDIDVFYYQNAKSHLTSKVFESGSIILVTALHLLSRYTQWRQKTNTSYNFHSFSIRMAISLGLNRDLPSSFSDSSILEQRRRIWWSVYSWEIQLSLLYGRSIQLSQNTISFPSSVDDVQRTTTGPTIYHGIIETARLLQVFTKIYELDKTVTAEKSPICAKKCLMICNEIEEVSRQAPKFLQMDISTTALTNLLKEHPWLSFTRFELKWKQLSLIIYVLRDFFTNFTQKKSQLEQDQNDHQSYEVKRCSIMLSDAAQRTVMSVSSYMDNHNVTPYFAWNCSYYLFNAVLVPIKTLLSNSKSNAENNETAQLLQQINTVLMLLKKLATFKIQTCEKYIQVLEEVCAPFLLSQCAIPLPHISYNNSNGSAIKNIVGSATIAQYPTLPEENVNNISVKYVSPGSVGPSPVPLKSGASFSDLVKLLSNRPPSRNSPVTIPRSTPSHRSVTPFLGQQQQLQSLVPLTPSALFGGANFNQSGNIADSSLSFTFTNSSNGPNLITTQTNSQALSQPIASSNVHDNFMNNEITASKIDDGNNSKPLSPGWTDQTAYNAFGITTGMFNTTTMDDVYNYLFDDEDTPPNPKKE
# Estrogen receptor beta (Homo sapiens), sequence (Q92731 whole entry, looked up, the tested form may be a part): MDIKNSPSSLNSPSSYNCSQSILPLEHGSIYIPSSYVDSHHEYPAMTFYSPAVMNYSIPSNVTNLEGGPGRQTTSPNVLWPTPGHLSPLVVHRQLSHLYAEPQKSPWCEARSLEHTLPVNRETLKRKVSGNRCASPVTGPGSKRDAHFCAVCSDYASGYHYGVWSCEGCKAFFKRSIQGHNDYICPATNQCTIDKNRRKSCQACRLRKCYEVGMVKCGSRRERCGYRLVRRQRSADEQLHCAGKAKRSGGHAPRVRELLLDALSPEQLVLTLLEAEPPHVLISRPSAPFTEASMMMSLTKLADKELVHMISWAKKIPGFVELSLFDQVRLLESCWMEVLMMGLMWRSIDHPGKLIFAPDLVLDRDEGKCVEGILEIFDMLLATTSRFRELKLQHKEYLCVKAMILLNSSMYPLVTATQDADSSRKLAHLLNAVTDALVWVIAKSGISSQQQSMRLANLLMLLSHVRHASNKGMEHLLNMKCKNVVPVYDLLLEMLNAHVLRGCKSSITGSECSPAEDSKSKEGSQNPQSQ
# mouse Peroxisome Proliferator-activated Receptor gamma (PPARg), Pparg (gene 19016), sequence (P37238 whole entry, looked up, the tested form may be a part): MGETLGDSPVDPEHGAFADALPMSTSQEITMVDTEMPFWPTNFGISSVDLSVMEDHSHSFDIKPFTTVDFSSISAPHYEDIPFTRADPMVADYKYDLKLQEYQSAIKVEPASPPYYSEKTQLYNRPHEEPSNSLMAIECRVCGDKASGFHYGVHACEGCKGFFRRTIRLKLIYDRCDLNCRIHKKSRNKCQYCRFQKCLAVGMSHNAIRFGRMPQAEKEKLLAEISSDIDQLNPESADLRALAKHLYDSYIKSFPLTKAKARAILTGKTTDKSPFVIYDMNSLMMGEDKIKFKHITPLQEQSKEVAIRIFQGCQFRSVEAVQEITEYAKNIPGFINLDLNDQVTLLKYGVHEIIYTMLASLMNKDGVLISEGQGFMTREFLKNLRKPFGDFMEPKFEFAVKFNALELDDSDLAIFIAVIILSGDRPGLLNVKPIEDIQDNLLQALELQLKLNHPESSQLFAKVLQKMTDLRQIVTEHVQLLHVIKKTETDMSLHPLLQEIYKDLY
# human Thyroid hormone Receptor beta (TRb), THRB (gene 7068), sequence (P10828 whole entry, looked up, the tested form may be a part): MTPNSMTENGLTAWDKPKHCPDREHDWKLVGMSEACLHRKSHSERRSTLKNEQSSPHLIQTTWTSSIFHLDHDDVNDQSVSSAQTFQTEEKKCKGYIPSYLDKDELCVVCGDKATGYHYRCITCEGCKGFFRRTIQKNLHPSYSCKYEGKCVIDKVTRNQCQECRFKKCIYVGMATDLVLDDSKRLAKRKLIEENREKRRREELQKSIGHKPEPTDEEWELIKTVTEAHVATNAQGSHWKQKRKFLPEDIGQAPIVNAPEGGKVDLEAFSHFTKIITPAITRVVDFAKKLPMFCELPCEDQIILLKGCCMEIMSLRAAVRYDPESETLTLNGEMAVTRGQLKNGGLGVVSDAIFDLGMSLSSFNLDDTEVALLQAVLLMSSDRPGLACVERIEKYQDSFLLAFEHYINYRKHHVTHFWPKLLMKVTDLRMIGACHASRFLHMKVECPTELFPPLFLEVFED
# Peroxisome proliferator-activated receptor gamma (Homo sapiens), sequence (P37231 whole entry, looked up, the tested form may be a part): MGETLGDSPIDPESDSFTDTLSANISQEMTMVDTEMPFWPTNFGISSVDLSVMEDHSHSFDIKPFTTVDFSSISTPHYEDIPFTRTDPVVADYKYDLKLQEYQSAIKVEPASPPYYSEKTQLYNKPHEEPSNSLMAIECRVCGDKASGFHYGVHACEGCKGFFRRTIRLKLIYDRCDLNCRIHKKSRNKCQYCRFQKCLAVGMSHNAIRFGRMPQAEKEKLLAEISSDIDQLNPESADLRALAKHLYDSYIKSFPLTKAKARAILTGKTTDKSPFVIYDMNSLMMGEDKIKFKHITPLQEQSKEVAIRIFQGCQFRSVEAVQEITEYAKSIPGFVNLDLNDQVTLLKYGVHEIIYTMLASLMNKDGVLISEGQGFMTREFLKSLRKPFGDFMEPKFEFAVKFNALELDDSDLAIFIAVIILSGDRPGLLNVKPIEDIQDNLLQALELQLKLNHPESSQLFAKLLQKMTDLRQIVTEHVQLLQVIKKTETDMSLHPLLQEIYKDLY
# zebrafish Thyroid Hormone Receptor alpha (TRa), thraa (gene 30670), sequence (Q98867 whole entry, looked up, the tested form may be a part): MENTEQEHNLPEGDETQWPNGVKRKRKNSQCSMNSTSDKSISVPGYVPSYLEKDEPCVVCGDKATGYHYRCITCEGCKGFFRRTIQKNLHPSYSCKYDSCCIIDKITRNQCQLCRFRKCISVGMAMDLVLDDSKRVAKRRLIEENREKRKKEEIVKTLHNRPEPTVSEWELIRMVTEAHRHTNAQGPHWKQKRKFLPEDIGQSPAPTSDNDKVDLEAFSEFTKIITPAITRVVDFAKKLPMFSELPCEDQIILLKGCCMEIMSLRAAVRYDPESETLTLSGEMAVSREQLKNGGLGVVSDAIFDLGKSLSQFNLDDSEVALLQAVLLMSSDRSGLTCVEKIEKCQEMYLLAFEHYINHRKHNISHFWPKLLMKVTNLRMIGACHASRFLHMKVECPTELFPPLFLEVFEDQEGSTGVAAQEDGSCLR
# AR (gene 367), sequence (P10275 whole entry, looked up): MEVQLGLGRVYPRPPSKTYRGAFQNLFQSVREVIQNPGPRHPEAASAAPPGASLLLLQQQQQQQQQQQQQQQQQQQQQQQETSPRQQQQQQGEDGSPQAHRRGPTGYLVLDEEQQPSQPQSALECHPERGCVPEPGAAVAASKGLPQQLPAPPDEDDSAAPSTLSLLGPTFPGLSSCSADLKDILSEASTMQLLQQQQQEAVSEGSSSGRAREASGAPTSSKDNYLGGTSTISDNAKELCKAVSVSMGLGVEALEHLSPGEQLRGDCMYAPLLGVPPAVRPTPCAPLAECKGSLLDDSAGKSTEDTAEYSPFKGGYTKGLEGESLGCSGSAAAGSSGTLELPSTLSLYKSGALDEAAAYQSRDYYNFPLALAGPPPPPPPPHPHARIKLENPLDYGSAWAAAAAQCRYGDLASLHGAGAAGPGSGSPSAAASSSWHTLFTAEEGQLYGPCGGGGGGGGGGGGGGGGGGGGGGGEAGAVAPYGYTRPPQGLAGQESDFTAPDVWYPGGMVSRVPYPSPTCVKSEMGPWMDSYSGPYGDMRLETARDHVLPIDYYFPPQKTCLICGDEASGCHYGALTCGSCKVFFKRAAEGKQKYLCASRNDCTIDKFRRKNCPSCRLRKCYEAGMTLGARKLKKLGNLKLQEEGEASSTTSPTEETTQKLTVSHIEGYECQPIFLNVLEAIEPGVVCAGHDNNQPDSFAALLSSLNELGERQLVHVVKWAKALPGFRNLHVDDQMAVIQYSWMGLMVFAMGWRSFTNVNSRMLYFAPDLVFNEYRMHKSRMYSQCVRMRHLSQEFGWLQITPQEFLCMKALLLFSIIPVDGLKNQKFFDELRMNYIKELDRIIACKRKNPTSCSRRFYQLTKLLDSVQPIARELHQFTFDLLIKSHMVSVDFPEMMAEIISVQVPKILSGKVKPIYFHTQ
# frog Thyroid hormone Receptor alpha (TRa), thra-a (gene 397942), sequence (P15204 whole entry, looked up, the tested form may be a part): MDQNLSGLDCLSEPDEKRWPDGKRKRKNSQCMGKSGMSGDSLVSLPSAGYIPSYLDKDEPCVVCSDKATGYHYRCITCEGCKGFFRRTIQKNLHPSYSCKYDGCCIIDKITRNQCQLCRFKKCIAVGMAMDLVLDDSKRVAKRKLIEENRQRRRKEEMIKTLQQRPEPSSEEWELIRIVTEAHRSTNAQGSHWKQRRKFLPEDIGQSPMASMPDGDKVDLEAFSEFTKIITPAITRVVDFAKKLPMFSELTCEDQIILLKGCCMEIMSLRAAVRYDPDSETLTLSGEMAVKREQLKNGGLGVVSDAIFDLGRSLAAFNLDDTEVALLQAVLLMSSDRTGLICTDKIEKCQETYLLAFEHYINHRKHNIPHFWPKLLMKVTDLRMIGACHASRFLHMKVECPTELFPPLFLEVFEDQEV
compound,measurement,setting,value
CCOP(=S)(OCC)SCn1c(=O)oc2cc(Cl)ccc21,outcome,[1],inactive
same,outcome,[2],inactive
same,outcome,[3],inactive
same,AC50,[4],26.7 µM (active)
same,outcome,[5],inactive
same,outcome,[6],inactive
same,outcome,[7],inactive
same,outcome,[8],inactive
same,outcome,[9],inactive
same,outcome,[10],inactive
O=C(Nc1ccccc1)Nc1ccnc(Cl)c1,AC50,AR (gene 367),33.4 µM (active)
CCOC(=O)CC(SP(=S)(OC)OC)C(=O)OCC (centres undefined),AC50,AR (gene 367),88.6 µM (active)
CCON=C(CC)C1=C(O)CC(c2c(C)cc(C)cc2C)CC1=O (centres undefined),outcome,AR (gene 367),inactive
CCCC1COC(Cn2cncn2)(c2ccc(Cl)cc2Cl)O1 (centres undefined),AC50,AR (gene 367),76.1 µM (active)
same,outcome,[2],inactive
same,outcome,[11],inactive
same,AC50,[3],11.8 µM (active)
same,AC50,[4],56.9 µM (active)
same,outcome,[12],inactive
same,outcome,[13],inactive
same,outcome,[14],inactive
same,outcome,[6],inactive
same,outcome,[7],inactive
same,AC50,[8],64.2 µM (active)
same,outcome,[10],inactive
CCCN(CCC)c1c([N+](=O)[O-])cc(S(N)(=O)=O)cc1[N+](=O)[O-],outcome,[15],inactive
same,AC50,[16],14.8 µM (active)
same,AC50,[17],49.1 µM (active)
same,outcome,[1],inactive
same,AC50,[11],54.4 µM (active)
same,AC50,[3],46.9 µM (active)
same,AC50,[4],24.4 µM (active)
same,AC50,[12],8.93 µM (active)
same,AC50,[18],8.28 µM (active)
same,AC50,[13],8.29 µM (active)
same,outcome,[14],inactive
same,AC50,[5],9.26 µM (active)
same,AC50,[6],161 µM (active)
same,outcome,[7],inactive
same,outcome,[8],inactive
same,outcome,[9],inactive
N#Cc1cc(Br)c(O)c(Br)c1,AC50,AR (gene 367),53.5 µM (active)
CS/C(C)=N/OC(=O)N(C)SN(C)C(=O)O/N=C(\C)SC,AC50,AR (gene 367),76.7 µM (active)
CN(C)C(=S)SSC(=S)N(C)C,AC50,AR (gene 367),20.6 µM (active)
COC(=O)N(OC)c1ccccc1COc1ccn(-c2ccc(Cl)cc2)n1,outcome,[16],inactive
same,outcome,[17],inactive
same,outcome,[1],inactive
same,AC50,[3],3.24 µM (active)
same,AC50,[4],2.93 µM (active)
same,outcome,[12],inactive
same,AC50,[18],1.51 µM (active)
same,outcome,[13],inactive
same,outcome,[14],inactive
same,AC50,[5],3.33 µM (active)
same,outcome,[6],inactive
same,outcome,[7],inactive
same,outcome,[8],inactive
same,outcome,[9],inactive
same,outcome,[10],inactive
